Source: PubChem BioAssay (Tox21)
Values joined by “and” are separate entries in the source; they are usually repeats but may differ in a detail not shown here. Equal entries are not always repeated. Inconclusive results are not listed. Entries that show only a call come without a potency. A structure can be active in one record and inactive in another. Active and inactive are the calls of the source. Unless noted, calls come from the whole dose curve; as a rule, active = well fitted curve in the direction sought with a large enough effect in the repeat runs; inconclusive = weak or mixed curves; inactive = no such curve, though single readings can be large; an effect the other way counts as inactive or inconclusive.

Legend:
[1] = qHTS RealTime-Glo MT Cell Viability Assay in HepG2 cells - 16 hour (AID 1224885); note: nearly all actives have a fitted effect of over 50% in size
How it was run: (§1)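 HepG2 suspension premixed with RealTime-Glo reagents is plated at 600 cells per well and left 5 h at 37 C/5% CO2. Compounds in DMSO then go in, and bioluminescence reflecting viable cell number is recorded over 40 h.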

[2] = qHTS RealTime-Glo MT Cell Viability Assay in HEK293 cells - 24 hour (AID 1224886); note: top concentration of the series differs between compounds; nearly all actives have a fitted effect of over 50% in size
How it was run: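 Reads taken at 0, 8, 16, 24, 32 and 40 h from the same wells. HEK293 cells (600/well) carried RealTime-Glo reagents from seeding, with compound added after a 5 h settle at 37 C.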

[3] = qHTS RealTime-Glo MT Cell Viability Assay in HEK293 cells - 8 hour (AID 1224887); note: top concentration of the series differs between compounds; nearly all actives have a fitted effect of over 50% in size
How it was run: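 Measured as luminescence from the same continuously cultured HEK293 wells at successive time points (0, 8, 16, 24, 32, 40 h) after compound addition. Reagent present from seeding; dosing at 5 h; incubation 37 C.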

[4] = A CellTox Green Cytotoxicity Assay to monitor cytotoxicity in HEK293 cells - 16 hour (AID 1224888); note: nearly all actives have a fitted effect of over 35% in size
How it was run: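 Homogeneous no-lysis format: HEK293 cell suspension mixed with CellTox Green reagent, seeded, incubated 5 h at 37 C/5% CO2, then dosed by pintool with compound in DMSO.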

[5] = qHTS RealTime-Glo MT Cell Viability Assay in HepG2 cells - 0 hour (AID 1224889); note: nearly all actives have a fitted effect of over 50% in size
How it was run: as §1

[6] = A CellTox Green Cytotoxicity Assay to monitor cytotoxicity in HepG2 cells - 8 hour (AID 1224890); note: nearly all actives have a fitted effect of over 45% in size
How it was run: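 Fluorescent DNA-binding dye, 600 HepG2 cells/well, 5 h preincubation then compound in DMSO; same plates read at 0–40 h, 37 C.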

[7] = qHTS assay to identify small molecule antagonists of the estrogen receptor alpha (ER-alpha) signaling pathway using the BG1 cell line in the presence of 0.1 nM 17-beta-estradiol - cell viability counter screen (AID 1259241); note: nearly all actives have a fitted effect of over 40% in size
How it was run: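 VM7Luc4E2 cells (endogenous ER-alpha, 4×ERE-luciferase), hormone-starved 5 days in charcoal-stripped FBS, were treated with compounds plus 0.1 nM 17beta-estradiol for 22 hr at 37C; viability read in same wells as CellTiter-Fluor live-cell protease fluorescence.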

[8] = qHTS assay to identify small molecule antagonists of the androgen receptor (AR) signaling pathway using the MDA cell line in the presence of 0.5 nM R1881 - cell viability counter screen (AID 1259242); note: nearly all actives have a fitted effect of over 45% in size
How it was run: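 Human breast carcinoma MDA-kb2 cells, cultured without CO2, receive compounds alongside 0.5 nM (final) R1881 agonist. After 16 hr at 37C, viability is taken as live-cell protease signal.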

[9] = target: Estrogen receptor (Homo sapiens) (UniProt P03372); assay: qHTS assay to identify small molecule antagonists of the estrogen receptor alpha (ER-alpha) signaling pathway using the BG1 cell line in the presence of 0.1 nM 17-beta-estradiol (AID 1259244); note: nearly all actives have a fitted effect of over 50% in size
How it was run: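 Seeding of stripped-serum-adapted VM7Luc4E2 cells, 24 h attachment, compound transfer, then 0.1 nM final 17beta-estradiol; after 22 h incubation, ONE-Glo reagent and luminescence reading.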

[10] = qHTS assay to identify small molecule HDAC inhibitors (AID 1259364);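 note: wild-type HCT-116 cells with endogenous class I/II HDAC activity; top concentration of the series differs between compounds; nearly all actives have a fitted effect of over 45% in size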
How it was run: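 After a 2 hr compound incubation (37C, 5% CO2), HCT-116 cells seeded at 1,500/well the day before received HDAC-Glo reagent; signal read as luminescence after 30 min at room temperature.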

[11] = qHTS assay to identify small molecule HDAC inhibitors - cell viability counter screen (AID 1259365)
How it was run: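 Wild-type HCT-116 cells were seeded at 1,500 per well, incubated overnight at 37 C, then exposed to compounds in DMSO for 2hr. Viability was read by CellTiter-Glo luminescence after 30min at room temperature.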

[12] = qHTS assay to identify small molecule agonists of the sonic hedgehog signaling (Shh) pathway - cell viability counter screen (AID 1259366); note: nearly all actives have a fitted effect of over 50% in size
How it was run: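 NIH/3T3-derived 3T3 Gli1-Luc cells (stable Gli1-responsive firefly luciferase reporter) were seeded, rested 4 hr at 37 C/5% CO2, then exposed to compounds in DMSO for 24 hr; viability was read by CellTiter-Fluor fluorescence in the same wells.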

[13] = qHTS assay to identify small molecule agonists of the sonic hedgehog signaling (Shh) pathway (AID 1259368; calls by dose curve; note: series mostly up to about 92 µM; nearly all actives have a fitted effect of over 15% in size)
How it was run: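 Stable NIH/3T3 Gli1-Luc reporter clone; 24 hr cpd exposure after a 4 hr settling period; luminescence endpoint.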

[14] = qHTS assay to identify small molecule antagonists of the sonic hedgehog signaling (Shh) pathway (AID 1259369; calls by dose curve; note: nearly all actives have a fitted effect of over 45% in size; note: potency is the fitted concentration of half-maximal effect)
How it was run: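 Gli1 transcriptional reporter (firefly Luc) in NIH/3T3 background, conditioned-medium activated. 24hr exposure, luminescence endpoint.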

[15] = qHTS assay to identify small molecule agonists of the androgen receptor (AR) signaling pathway in the presence of an antagonist - cell viability counter screen (AID 1259379);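 note: MDA-kb2 human breast cancer cells carrying an MMTV luciferase reporter; series mostly up to about 92 µM; nearly all actives have a fitted effect of over 25% in size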
How it was run: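 Counter screen for cell viability run in parallel with the AR agonist-mode luciferase assay. MDA-kb2 cells were co-treated with nilutamide (3.0uM final) and compounds, then incubated 16 hr at 37C, and CellTiter-Fluor fluorescence was measured.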

[16] = qHTS assay to identify small molecule phospholipidosis (PLD) inducers (AID 1259344; active = well fitted curve in the direction sought with a large enough effect; an effect the other way counts as inactive or inconclusive)
How it was run: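 Accumulated phospholipid, stained red by LipidTOX during 24 h compound treatment of HepG2 cells at 37 C, is quantified from images as pit number and intensity, normalised per cell using Hoechst-stained nuclei.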

[17] = qHTS assay to identify small molecule antagonists of the sonic hedgehog signaling (Shh) pathway - cell viability counter screen (AID 1259367); note: nearly all actives have a fitted effect of over 55% in size
How it was run: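 CellTiter-Fluor signal in conditioned medium-stimulated 3T3 Gli1-Luc cells, 23 hr compound exposure, 37C.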

[18] = target: Estrogen receptor beta (Homo sapiens) (UniProt Q92731); assay: qHTS assay to identify small molecule agonists of the estrogen receptor beta (ER-beta) signaling pathway (AID 1259377; active = well fitted activation curve with a large enough effect in the signal ratio in the repeat runs, not every such curve was filed as active; the % refers to the signal ratio)
How it was run: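 ER-beta-UAS-bla HEK293T (GripTite) cells carrying a UAS-driven beta-lactamase reporter, in medium with 2% charcoal-stripped FBS, were exposed to compounds for 16 hr at 37C; LiveBLAzer B/G FRET substrate was then added and fluorescence read after 2 hours at room temperature.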

[19] = target: Estrogen receptor beta (Homo sapiens) (UniProt Q92731); assay: qHTS assay to identify small molecule antagonists of the estrogen receptor beta (ER-beta) signaling pathway (AID 1259378; active = well fitted inhibition curve with a large enough effect in the signal ratio in the repeat runs, not every such curve was filed as active; the % refers to the signal ratio)
How it was run: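 Antagonist mode: compounds added to beta-lactamase reporter HEK293T ER-beta-UAS cells stimulated with E2 (1nM final), 16 hr at 37C. LiveBLAzer B/G FRET substrate, 2 hours room temperature, fluorescence read-out.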

Chain of Estrogen receptor beta (Homo sapiens) (Q92731 whole entry, looked up): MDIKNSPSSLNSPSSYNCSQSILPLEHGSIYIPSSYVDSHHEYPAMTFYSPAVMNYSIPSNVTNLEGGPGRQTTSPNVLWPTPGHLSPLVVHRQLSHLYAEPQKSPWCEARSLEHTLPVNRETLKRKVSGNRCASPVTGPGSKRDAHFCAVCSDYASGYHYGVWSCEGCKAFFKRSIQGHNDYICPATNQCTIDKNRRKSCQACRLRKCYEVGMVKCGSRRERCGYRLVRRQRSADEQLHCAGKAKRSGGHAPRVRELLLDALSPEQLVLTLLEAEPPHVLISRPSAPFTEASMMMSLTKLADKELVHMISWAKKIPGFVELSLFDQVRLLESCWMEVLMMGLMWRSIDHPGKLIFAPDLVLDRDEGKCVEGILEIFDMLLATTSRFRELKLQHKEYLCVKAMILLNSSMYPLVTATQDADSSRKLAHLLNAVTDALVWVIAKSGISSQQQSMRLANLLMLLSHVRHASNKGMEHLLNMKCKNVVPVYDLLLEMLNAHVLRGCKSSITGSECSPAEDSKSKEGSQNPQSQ
Chain of Estrogen receptor (Homo sapiens) (P03372 whole entry, looked up): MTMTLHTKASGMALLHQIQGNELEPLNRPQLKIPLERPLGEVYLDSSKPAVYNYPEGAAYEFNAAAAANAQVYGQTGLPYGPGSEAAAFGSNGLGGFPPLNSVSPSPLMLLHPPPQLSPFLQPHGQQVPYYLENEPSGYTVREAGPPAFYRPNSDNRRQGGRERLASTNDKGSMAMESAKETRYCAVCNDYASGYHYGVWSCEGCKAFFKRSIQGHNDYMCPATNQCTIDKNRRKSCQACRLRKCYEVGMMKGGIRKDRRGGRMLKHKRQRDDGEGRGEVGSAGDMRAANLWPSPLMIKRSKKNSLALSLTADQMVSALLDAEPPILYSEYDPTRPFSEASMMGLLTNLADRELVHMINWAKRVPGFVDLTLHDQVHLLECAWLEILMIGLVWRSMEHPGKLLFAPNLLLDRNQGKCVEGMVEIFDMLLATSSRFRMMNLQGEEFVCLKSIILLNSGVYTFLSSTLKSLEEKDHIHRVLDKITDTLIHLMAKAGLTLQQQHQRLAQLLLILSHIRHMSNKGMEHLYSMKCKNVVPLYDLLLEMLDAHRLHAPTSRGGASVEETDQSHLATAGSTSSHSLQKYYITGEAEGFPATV

SMILES	outcome [1]	Potency [2]	Potency [3]	outcome [4]	Potency [5]	Potency [6]	Potency [7]	outcome [8]	Potency [9]	Potency [10]	outcome [11]	Potency [12]	outcome [13]	Potency [14]	Potency [15]	outcome [16]	Potency [17]	Potency [18]	Potency [19]	PLD induction [16]
CCCCCOC(C)=O	inactive	inactive	inactive	inactive	inactive	inactive	inactive	inactive	inactive	inactive	inactive	inactive	inactive	inactive and 27.3 µM (active)	inactive	–	–	–	–	–
CC(=O)Nc1cccc(O)c1	inactive	inactive	inactive	inactive	inactive	inactive	inactive	inactive	inactive	inactive	inactive	inactive	–	inactive	inactive	inactive	inactive	inactive	inactive	–
CCCCN(CCCC)CCCC	inactive	inactive	inactive	inactive	inactive	inactive	inactive	inactive	inactive	inactive	inactive	inactive	inactive	inactive	inactive	–	inactive	inactive	inactive	–
O=[N+]([O-])c1ccc(/C=C/c2ccc([N+](=O)[O-])cc2S(=O)(=O)O)c(S(=O)(=O)O)c1	inactive	inactive	inactive	inactive	inactive	inactive	inactive	inactive	inactive	inactive	inactive	inactive	inactive	inactive	inactive	–	inactive	inactive	inactive	–
CCOC(=O)NNc1nncc2ccccc12	inactive	inactive	inactive	inactive	inactive	inactive	inactive	inactive	inactive	inactive	inactive	inactive	inactive	inactive	inactive	–	inactive	–	–	-1.23% [at 7.66 µM] (inactive)
OCc1cccnc1	inactive	inactive	inactive	inactive	inactive	inactive	inactive	inactive	inactive	inactive	inactive	inactive	–	inactive	inactive	inactive	inactive	–	–	–
C=CCOC(=O)c1ccccc1C(=O)OCC=C	inactive	inactive	inactive	inactive	inactive	inactive	inactive	inactive	inactive	inactive	inactive	inactive	inactive	inactive	inactive	–	inactive	–	–	–
c1ccc2scnc2c1	inactive	inactive	inactive	inactive	inactive	inactive	inactive	inactive	inactive	inactive	inactive	inactive	inactive	inactive	inactive	–	–	inactive	inactive	–
